What follows are compounds tested on Vero E6 infected with SARS-CoV-2 (assay: morphology score (similarity to uninfected cells); higher = more like uninfected cells). Conditions: 24 h.

Structure (SMILES)	morphology score
CN1CCN(c2ccc(C(=O)Nc3n[nH]c4ccc(Cc5cc(F)cc(F)c5)cc34)c(NC3CCOCC3)c2)CC1 [entrectinib] (0.833333 µM)	0.134
CC(C)[C@@H]1C(=O)N(S(C)(=O)=O)[C@@H]2CCN(C(=O)/C=C/CN3CCCCC3)[C@H]21 (10 µM)	0.0406
CC(C)C(=O)Nc1ccc([N+](=O)[O-])c(C(F)(F)F)c1 [flutamide] (10 µM)	-0.24
COc1ccc2cc3[n+](cc2c1OC)CCc1cc2c(cc1-3)OCO2 [berberine] (10 µM)	0.0605
O=c1n(CC2CO2)c(=O)n(CC2CO2)c(=O)n1CC1CO1 (stereo not given) [teroxirone] (10 µM)	-0.0418
CCOC(=O)[C@H](CCc1ccccc1)N[C@@H](C)C(=O)N1Cc2ccccc2C[C@H]1C(=O)O [quinapril] (10 µM)	-0.145
O=C(O)Cc1ccccc1Nc1c(Cl)cccc1Cl [diclofenac] (10 µM)	-0.00811
CN1CCN(c2cc3c(cc2F)c(=O)c(C(=O)O)cn3-c2ccc(F)cc2)CC1 [difloxacin] (10 µM)	-0.0785
CCCCCCCCCCCCCCCC(=O)O[C@@H]1[C@@H](O)[C@@H](O)[C@@H]([C@H](NC(=O)[C@@H]2C[C@@H](CCC)CN2C)[C@H](C)Cl)O[C@@H]1SC [clindamycin-palmitate] (10 µM)	0.0793
COc1cc(O)c(C(=O)c2ccccc2)cc1S(=O)(=O)O [sulisobenzone] (10 µM)	-0.0207
Cc1cc(/C=C2\SC(=O)N(c3ccccc3)C2=O)c(C)n1-c1cccnc1 (10 µM)	-0.171
CONC(=N)c1ccc(-c2ccc(-c3ccc(C(=N)NOC)cc3)o2)cc1 [pafuramidine] (10 µM)	0.0672
Cc1cccc(-c2nn3c(c2-c2ccnc4ccc(C(N)=O)cc24)CCC3)n1 (10 µM)	0.128
CNC(=N)NC(=O)Nc1c(C)cccc1C [lidamidine] (10 µM)	-0.327
COc1ccc(C2(O)CCC(N3CC[C@@H](NC(=O)CNC(=O)c4cccc(C(F)(F)F)c4)C3)CC2)cn1 (stereo not given in full) (10 µM)	-0.0197
Cc1ccc2c(c1)[C@H]1CN(C)CC[C@H]1N2 [stobadine] (10 µM)	0.0748
O=C(C1CCCCC1)N1CC(=O)N2CCc3ccccc3C2C1 (stereo not given) [praziquantel] (10 µM)	0.151
Cc1c(C)c2c(c(C)c1O)CC[C@@](C)(CCC[C@H](C)CCC[C@H](C)CCCC(C)C)O2 [vitamin-E] (10 µM)	-0.299
OC(c1ccccc1)(c1ccccc1)C1CCNCC1 [azacyclonol] (10 µM)	-0.109
CCN(CCCc1ccccc1)CCCc1ccccc1 [alverine] (10 µM)	0.397

Structure (SMILES)	morphology score
CNC(=O)c1cc(Oc2ccc(NC(=O)Nc3ccc(Cl)c(C(F)(F)F)c3)cc2)ccn1 [sorafenib] (0.833333 µM)	-0.246
Oc1ccc(-c2nc(-c3ccc(F)cc3)c(-c3ccncc3)[nH]2)cc1 (10 µM)	0.313
COc1cc(C[C@@H](CO)[C@H](CO)Cc2ccc(O)c(OC)c2)ccc1O [secoisolariciresinol-(-)] (10 µM)	-0.0638
CC(C)[N+](C)(CCOC(=O)C1c2ccccc2Oc2ccccc21)C(C)C [propantheline] (10 µM)	0.214
NS(=O)(=O)C#Cc1ccccc1 [pifithrin-mu] (0.833333 µM)	0.168
Cc1c(Cl)cccc1S(=O)(=O)Nc1nc(CC(=O)N2CCN(C)CC2)cs1 (10 µM)	-0.053
O=C(O[C@@H]1Cc2c(O)cc(O)cc2O[C@@H]1c1cc(O)c(O)c(O)c1)c1cc(O)c(O)c(O)c1 [epigallocatechin-gallate-(-)] (10 µM)	0.156
Cc1c(C(=O)NN2CCOCC2)nn(-c2ccc(Cl)cc2Cl)c1-c1ccc(I)cc1 (10 µM)	0.11
Nc1nc(CC(=O)Nc2ccc(CCNC[C@H](O)c3ccccc3)cc2)cs1 [mirabegron] (10 µM)	-0.0704
O=C(NCCCNc1nc(Nc2cccc(NC(=O)N3CCCC3)c2)ncc1I)c1cccs1 (0.833333 µM)	0.0981
O/N=C/c1ccc(-c2ccc(O)c(F)c2)c(Cl)c1O (10 µM)	0.342
O=C1[O][SbH]23[O]C(=O)C([O]2)C2[O][SbH]4([O]C(=O)C([O]4)C1[O]3)[O]C2=O [antimonyl] (10 µM)	0.138
N#Cc1cccc(-c2nc(-c3cccnc3)no2)c1 (10 µM)	0.143
Cc1ncc(-c2ccnc(Nc3ccc(S(C)(=O)=O)cc3)n2)n1C(C)C (0.833333 µM)	-0.165
Nc1nnc(Sc2ncc([N+](=O)[O-])s2)s1 (0.833333 µM)	0.248
Cc1c(C)c2c(c(C)c1O)CCC(C)(C)O2 (10 µM)	-0.0795
CC1OC2(CS1)CN1CCC2CC1 (stereo not given) [cevimeline] (10 µM)	0.0787
C1=N/C2=N/c3ccc(OCCN4CCCC4)c(c3)COC/C=C/COCc3cccc(c3)C(=C1)N2 [pacritinib] (0.833333 µM)	0.286
Nc1ncn([C@H]2C[C@H](O)[C@@H](CO)O2)c(=O)n1 [decitabine] (10 µM)	0.0186
CNCC(=O)O [sarcosine] (10 µM)	0.0271

Source: the supplement of paper PMC13380429
